# Compound activity as filed in PubChem BioAssay.
# ELG1 genotox: qHTS screen for small molecules that induce genotoxicity in human embryonic kidney (HEK293T) cells expressing luciferase-tagged ELG1. 330,000 compounds, 1.3% hits. AID 504466, 2011. Potency, µM (highest dose often 46 µM), for the others: top-dose activity change, positive = activation, actives largely listed as activators. HEK293T ELG1-luciferase reporter, luminescence, 16 h; also: % of control where 0% means no effect; nearly all actives have a fitted effect of over 60% in size
#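 DMSO vehicle served as control against compound-treated ELG1-luciferase HEK293T cells; exposure lasted 16 hr at 37 °C and 5% CO2, followed by ONE-Glo luminescence detection after 30 min.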
# ELG1 repair inh: qHTS screen for small molecules that inhibit ELG1-dependent DNA repair in human embryonic kidney (HEK293T) cells expressing luciferase-tagged ELG1 | 330,000 compounds, 2.3% hits | Potency, µM (top dose mostly 46.1 µM), without a hit: at the highest dose activity change, negative = inhibition, hits mostly inhibitors | AID 504467, 2011 | HEK293T ELG1-luciferase reporter, luminescence, 16 h; DNA damage induced by 5-fluorouridine; also: % is scaled to controls: 0 for no effect and ±100 for the full control effect; nearly all actives have a fitted effect of over 55% in size
#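 Step one: seed 2,000 cells per well. Step two: pin-transfer compound or DMSO alongside 5-fluorouridine. Step three: incubate 16 hr, 37 °C, 5% CO2. Step four: add ONE-Glo, wait 30 min, read luminescence.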
# NPC1 promoter act: qHTS Assay for NPC1 Promoter Activators; Huh7 NPC1 promoter luciferase reporter, 24 h; Potency, µM (top dose mostly 9.22 µM), for the others: at the highest dose activation, most hits filed as activators; 320,000 compounds, 2.4% hits; AID 485313, 2010; also: % of control where 0% means no effect; nearly all actives have a fitted effect of over 60% in size
#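 Stable NPC1-promoter luciferase Huh7 line; cpd (DMSO) 24 h, 37 °C, 5% CO2; Amplite luciferase reagent 10 min RT; luminescence readout. qHTS format.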
# SMN2 splice up: qHTS Assay for Enhancers of SMN2 Splice Variant Expression. HEK293 SMN2-luciferase splicing reporter, luminescence, 30-36 h. Potency, µM (doses to about 46.1 µM), without a hit: at the top dose activity change, positive = activation, most hits filed as activators. 210,000 compounds, 2.8% hits. AID 1458, 2008; also: % of control where 0% means no effect; nearly all actives have a fitted effect of over 55% in size
#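 HEK293 cells carry an SMN2 […]–luciferase reporter in which exon 7 inclusion puts luciferase in frame. Cells were plated 10-12 h before compound addition, then incubated 30-36 h at 37C. ONE-Glo luminescence was read; sodium butyrate at 4.5 mM final served as control.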
# FLuc counter: qHTS profiling assay for firefly luciferase inhibitor/activator using purifed enzyme and Km concentrations of substrates (counterscreen for miR-21 project) | Potency, µM (highest dose often 57.5 µM), for inactives: at the top dose activity change, negative = inhibition, usual class: inhibitors | purified FLuc, Km substrates, luminescence inhibition | AID 588342, 2011 | 360,000 compounds, 6.9% hits | Luciferin 4-monooxygenase (Photinus pyralis), P08659;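 also: plate controls were vehicle for no effect and reference inhibitor for full effect; nearly all actives have a fitted effect of over 55% in size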
# Target sequence (P08659 whole entry, looked up): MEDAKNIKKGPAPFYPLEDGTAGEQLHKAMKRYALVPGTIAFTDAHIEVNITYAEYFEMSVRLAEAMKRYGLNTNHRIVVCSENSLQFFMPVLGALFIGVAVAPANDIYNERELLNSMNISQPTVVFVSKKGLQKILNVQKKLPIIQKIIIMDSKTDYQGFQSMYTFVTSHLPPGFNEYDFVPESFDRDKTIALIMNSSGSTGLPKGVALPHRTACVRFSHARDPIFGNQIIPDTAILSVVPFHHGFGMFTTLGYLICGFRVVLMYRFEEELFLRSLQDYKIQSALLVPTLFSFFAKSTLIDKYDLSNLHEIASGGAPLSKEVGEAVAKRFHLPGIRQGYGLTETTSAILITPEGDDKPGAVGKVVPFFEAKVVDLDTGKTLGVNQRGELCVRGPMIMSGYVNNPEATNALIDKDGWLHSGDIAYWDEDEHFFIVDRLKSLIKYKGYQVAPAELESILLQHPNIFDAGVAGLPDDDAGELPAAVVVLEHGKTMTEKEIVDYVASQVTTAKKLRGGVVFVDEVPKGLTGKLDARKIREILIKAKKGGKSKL
#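 Purified P. pyralis luciferase, 10 nM final, with Km-level 10 uM D-luciferin and 10 uM ATP in 50 mM Tris acetate pH 7.5, 10 mM Mg acetate, 0.01% Tween-20, 0.05% BSA; 6-point qHTS titration about 60 µM downward; luminescence read.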
# Rab9 prom act: qHTS Assay for Rab9 Promoter Activators; Potency, µM (doses to about 9.22 µM), for inactives: at the top dose activation, negative = inhibition, most hits filed as activators; Huh7 Rab9 promoter-luciferase reporter, luminescence, 24 h; 320,000 compounds, 2.8% hits; AID 485297, 2010; also: % of control where 0% means no effect; nearly all actives have a fitted effect of over 60% in size
#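 Stable Rab9-luc Huh7, 1500 cells/well, 2 h settle; cmpd in DMSO, 24 h, 37 °C/5% CO2; luciferase reagent 10 min RT; luminescence.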
# * = called active by the depositor; u = inconclusive; x = no result shown; [ ] = dose if it differs, or a comment. Only some compounds are listed: those with a hit (about 9.2% of all), similar ones and a draw of the others. Calls follow the shape of the dose curve; as a rule, active = well fitted curve in the direction sought with a large enough effect; inconclusive = small, poorly fitted or top-dose-only effect, or another doubt; inactive = no such curve, though single readings can be large; an effect the other way counts as inactive or inconclusive. Potency is read from the fitted curve at half-maximal effect.
SMILES,ELG1 genotox,ELG1 repair inh,NPC1 promoter act,SMN2 splice up,FLuc counter,Rab9 prom act
Cc1nn2cc(-c3ccc(Cl)cc3)nc2s1,0.517µM*,u,0.316µM*,3.55µM*,1.2µM*,0.316µM*
O=C(c1ccco1)N1CCN(c2nc3c(F)cc(F)cc3s2)CC1,x,x,x,x,23.9µM*,x
CN1C(=O)c2ccccc2Sc2ccc(NC(=O)NCc3cccc(Cl)c3)cc21,x,x,x,x,2.6%,x
CN(C)c1cccc(C(=O)NCC2CCCO2)c1 (centres undefined),u,u,15.9%,28.2µM*,-3.7%,26.9%
CCOC(=O)c1ccc(N=NN(C)C)cc1,u,u,u,x,19µM*,u
O=C(NNC(=O)c1ccc(NC(=O)c2ccccc2)cc1)Nc1ccccc1,17.8%,u,-0.6%,-0.5%,-12.5%,-3.8%
CC(=O)N1CCc2cc(Br)cc(S(=O)(=O)N3CCC(C(=O)O)CC3)c21,1.9%,21.0%,-0.9%,x,0.2%,-6.5%
CN(C)S(=O)(=O)N1CCN(CC(O)COc2ccc3cc(Br)ccc3c2)CC1 (centres undefined),-4.3%,23.1µM*,-1.6%,-50.0%,-3.8%,-4.6%
O=C(CN1C(=O)CCc2cc(S(=O)(=O)N3CCOCC3)ccc21)NCc1ccccc1,x,x,x,x,-0.8%,x
Cc1ccc2nc(CCc3ccc(N)cc3)[nH]c2c1,u,u,2.82µM*,x,15.1µM*,3.16µM*
Cc1cccc(Cc2cnc(NC(=O)c3ccc(C)o3)s2)c1,5.8µM*,u,u,-2.1%,9.53µM*,u
O=C(O)c1cc(-c2ccc3c(c2)OCCO3)n[nH]1,2.8%,8.7%,-6.1%,x,10.7µM*,-0.2%
Cc1ccc2nc(N(Cc3cccnc3)C(=O)c3ccc4c(c3)OCCO4)sc2c1,x,x,x,x,-15.2%,x
CC1=C(C(=O)OCc2ccccc2)C(c2cccc3ccccc23)NC(=O)N1CCCC(=O)O (centres undefined),4.1%,12.5%,-0.8%,x,-1.4%,1.5%
CN(CC(=O)Nc1ccccc1Cl)C(=O)CSc1nncs1,2.4%,28.1%,-1.1%,x,6.3%,-4.6%
N#Cc1ccc(-c2nc3ccccc3c(=O)n2O)cc1,-13.5%,u,1.4%,x,-0.3%,3.3%
CCOC(=O)c1ccc2[nH]c3c(c2c1)CCCC3,23.1µM*,u,2.82µM*,x,10.7µM*,u
O=C(c1cc(-c2ccccc2)nc2ccccc12)N1N=C(C(F)F)CC1(O)C(F)F (centres undefined),-0.4%,4.9%,24.2%,-1.3%,-0.4%,-9.1%
COc1ccc(-c2csc3ncnc(N4CCN(c5ccccc5OC)CC4)c23)cc1,-18.3%,13µM*,-2.5%,x,2.0%,2.1%
CCN(CC)CCn1c2ccccc2c2nc3ccccc3nc21,u,u,u,x,21.3µM*,u
CN(C)c1ccc(C=C2C(=O)OC(C)(C(C)(C)C)OC2=O)cc1 (centres undefined),-0.1%,4.0%,-0.7%,2.5%,9.53µM*,6.7%
CC(=O)Nc1ccc(NC(=O)C(C)OC(=O)C23CC4CC(CC(Cl)(C4)C2)C3)cc1 (centres undefined),0.4%,-4.3%,x,x,x,x
C/C(N)=C(/C#N)C(=O)CN1C(=O)NC(Cc2c[nH]c3ccccc23)C1=O (centres undefined),1.0%,7.2%,-0.8%,x,-2.4%,1.5%
COc1cc2c(cc1OC)C(COc1ccccc1OC)N(C(=O)CC(C)C)CC2 (centres undefined),x,x,x,x,-3.4%,x
O=[N+]([O-])c1cccc(-n2nncc2-c2ccccc2)c1,1.8%,-0.5%,-0.9%,x,-0.5%,6.8%
SMILES,ELG1 genotox,ELG1 repair inh,NPC1 promoter act,SMN2 splice up,FLuc counter,Rab9 prom act
COc1ccc(N(C(=O)C(C)C)S(=O)(=O)c2ccc3ccccc3c2)cc1,-3.8%,-0.9%,2.5%,x,6.9%,1.2%
CCOC(=O)C1=C(C)NC(C)=C(C(=O)OCC)C1C(=O)OCC(=O)N1CCc2ccccc21,18.4µM*,u,3.8%,-3.9%,1.3%,8.6%
Cc1cccc(N2CCN(C(=O)c3cc4n(n3)C(C(F)(F)F)CC(c3ccco3)N4)CC2)c1C (centres undefined),-24.1%,20.6µM*,-1.9%,0.1%,0.9%,-10.6%
O=C(Nc1ccncc1)Nc1ccc(Br)cc1Cl,-7.7%,-10.9%,0.4%,x,-13.5%,0.9%
COCc1ccc(C(=O)Nc2cccc(S(=O)(=O)N(C)c3ccccc3)c2)cc1,-6.6%,18.3µM*,x,x,x,x
O=C(NCc1ccccc1)c1ccc(-c2ccccc2F)o1,13µM*,u,26.1%,31.6µM*,13.5µM*,u
CCOc1cc(-c2nc(-c3ccccc3)c(-c3cc([N+](=O)[O-])ccc3C)[nH]2)ccc1O,x,x,x,-2.0%,5.4%,x
Cc1cc(C)n(-c2nnc3c4ccccc4n(C)c3n2)n1,u,u,1.41µM*,x,4.78µM*,2.51µM*
COC(/C=C/Nc1ccc(Br)cc1)=C(C#N)C#N,1.1%,u,-2.3%,-1.7%,-0.2%,-3.5%
C=CCOc1ccc(/C=C2\SC(=S)N(C(C(=O)O)c3ccccc3)C2=O)cc1 (centres undefined),-2.8%,-1.4%,-0.4%,x,21.3µM*,-3.4%
CC(=O)Nc1cccc(-c2csc(Nc3ncccn3)n2)c1,u,u,3.16µM*,3.55µM*,2.13µM*,1.58µM*
CN1CCN(c2ccc(-c3nc(-c4ccccc4)no3)cc2[N+](=O)[O-])CC1,x,x,x,x,-12.2%,x
COc1cc(NC(=S)NC(=O)CC(C)C)ccc1NC(=O)c1cc2ccccc2o1,8.1%,14.8%,0.7%,3.4%,-1.5%,-1.9%
c1coc(-c2nnc(-c3cccs3)o2)c1,u,u,u,11.2µM*,u,u
CCOC(=O)c1cc(-c2ccco2)nc2c1c(C)nn2-c1ccccc1,-6.5%,u,1.6%,-9.9%,-7.5%,5.9%
CC(Sc1nnc(-c2cccnc2)o1)C(=O)NC1CCCCC1 (centres undefined),-1.0%,-1.1%,1.9%,x,3.8%,-0.3%
COc1ccc(NC(=O)Nc2ccccc2F)cc1Cl,5.17µM*,u,1.78µM*,10µM*,u,1.41µM*
CC(=O)Nc1scc(C)c1-c1nc2ccccc2s1,-6.5%,-1.1%,-2.2%,x,3.8%,-2.2%
